Results as given in the supplement of paper PMC11732987, “Enantioselective OTUD7B fragment discovery through chemoproteomics screening and high-throughput optimisation” (Communications Chemistry, 2025).

Columns and labels:
Assay in all cases: log2 ratio of Biotin-Ahx-Ub-VS probe labelling (fragment/DMSO); higher = less target engagement (more negative = stronger competition), active = hit call of the paper (q ≤ 0.05, log2 ratio ≤ -1)
Conditions in all cases: compound concentration: 200 uM; treatment time: 3 h
OTUD6B = target: T1, OTUD6B (UniProt Q8N6M0)
T1 sequence (whole entry): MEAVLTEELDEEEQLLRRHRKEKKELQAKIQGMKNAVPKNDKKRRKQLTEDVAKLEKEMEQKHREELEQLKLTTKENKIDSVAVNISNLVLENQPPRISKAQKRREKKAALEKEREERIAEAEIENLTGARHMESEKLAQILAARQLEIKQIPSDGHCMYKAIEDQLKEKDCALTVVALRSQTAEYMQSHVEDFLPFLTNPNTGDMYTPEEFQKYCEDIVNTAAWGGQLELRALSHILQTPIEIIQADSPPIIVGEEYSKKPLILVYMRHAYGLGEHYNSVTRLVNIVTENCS
In short: (§1)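 Fragment (200 µM) or vehicle was incubated for 3 h with triplicate HEK293T lysate samples of 495 µg, which were then treated with Biotin-Ahx-Ub-VS at 0.5 µM final for 1 h. Labelled DUBs were enriched on NeutrAvidin, digested with LysC and trypsin, and analysed by diaPASEF LC-MS/MS. Values are average log2 fragment/vehicle ratios from an unpaired t-test on global-median-normalised Spectronaut label-free quantities, using proteins with ≥2 unique peptides.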

OTUD7B = target: T2, OTUD7B (UniProt Q6GQQ9)
T2 sequence (whole entry): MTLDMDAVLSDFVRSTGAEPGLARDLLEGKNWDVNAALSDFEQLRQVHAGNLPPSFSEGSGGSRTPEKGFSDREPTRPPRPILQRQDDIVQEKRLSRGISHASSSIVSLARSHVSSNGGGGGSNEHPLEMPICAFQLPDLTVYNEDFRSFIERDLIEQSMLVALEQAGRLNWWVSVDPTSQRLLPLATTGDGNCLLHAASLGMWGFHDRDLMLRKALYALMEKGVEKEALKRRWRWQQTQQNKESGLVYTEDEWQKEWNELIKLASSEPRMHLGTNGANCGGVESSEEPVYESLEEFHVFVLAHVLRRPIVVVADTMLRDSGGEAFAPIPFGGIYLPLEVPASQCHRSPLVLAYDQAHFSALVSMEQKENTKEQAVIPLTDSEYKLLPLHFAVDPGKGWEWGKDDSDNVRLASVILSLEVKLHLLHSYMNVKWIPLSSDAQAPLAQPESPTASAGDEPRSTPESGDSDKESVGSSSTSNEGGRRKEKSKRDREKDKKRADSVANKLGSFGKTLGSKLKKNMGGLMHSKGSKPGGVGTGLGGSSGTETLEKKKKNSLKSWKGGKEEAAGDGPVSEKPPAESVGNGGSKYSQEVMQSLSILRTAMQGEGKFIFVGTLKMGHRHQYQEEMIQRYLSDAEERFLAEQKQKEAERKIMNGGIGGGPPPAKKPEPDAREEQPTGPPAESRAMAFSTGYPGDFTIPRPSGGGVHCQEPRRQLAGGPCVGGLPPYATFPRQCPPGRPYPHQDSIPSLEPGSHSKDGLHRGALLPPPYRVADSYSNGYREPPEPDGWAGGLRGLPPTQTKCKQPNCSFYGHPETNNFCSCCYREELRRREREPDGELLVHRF
In short: as §1

PRPF8 = PRPF8 (UniProt Q6P2Q9)
In short: as §1

PSMD7 = target: T3, PSMD7 (UniProt P51665)
T3 sequence (whole entry): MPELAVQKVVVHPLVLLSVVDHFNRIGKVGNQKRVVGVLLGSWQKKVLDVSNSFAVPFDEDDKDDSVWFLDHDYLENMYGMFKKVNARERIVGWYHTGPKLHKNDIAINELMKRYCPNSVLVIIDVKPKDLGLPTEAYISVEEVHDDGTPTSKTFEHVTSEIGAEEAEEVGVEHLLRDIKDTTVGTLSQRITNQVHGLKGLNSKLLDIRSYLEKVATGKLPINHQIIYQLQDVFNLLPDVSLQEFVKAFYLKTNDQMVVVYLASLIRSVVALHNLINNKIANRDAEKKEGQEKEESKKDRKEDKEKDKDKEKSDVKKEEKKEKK
In short: as §1

UCHL1 = UCHL1 (UniProt P09936)
In short: as §1

UCHL3 = target: T4, UCHL3 (UniProt P15374)
T4 sequence (whole entry): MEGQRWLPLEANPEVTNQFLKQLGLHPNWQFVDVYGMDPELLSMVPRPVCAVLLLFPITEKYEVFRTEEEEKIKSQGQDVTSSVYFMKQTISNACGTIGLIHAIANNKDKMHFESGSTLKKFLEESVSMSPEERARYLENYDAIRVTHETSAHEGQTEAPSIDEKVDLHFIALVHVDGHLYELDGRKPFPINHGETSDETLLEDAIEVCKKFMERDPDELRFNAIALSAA
In short: as §1

UCHL5 = target: T5, UCHL5 (UniProt Q9Y5K5)
T5 sequence (whole entry): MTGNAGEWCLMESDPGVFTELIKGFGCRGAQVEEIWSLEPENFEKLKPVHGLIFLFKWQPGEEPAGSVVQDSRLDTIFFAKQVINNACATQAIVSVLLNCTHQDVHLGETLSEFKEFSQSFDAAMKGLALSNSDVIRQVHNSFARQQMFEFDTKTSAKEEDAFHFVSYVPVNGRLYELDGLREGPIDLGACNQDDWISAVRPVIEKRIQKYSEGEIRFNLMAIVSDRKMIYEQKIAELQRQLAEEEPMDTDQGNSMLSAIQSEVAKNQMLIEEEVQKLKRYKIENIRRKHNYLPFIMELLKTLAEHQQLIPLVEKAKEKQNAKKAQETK
In short: as §1

USP10 = USP10 (UniProt Q14694)
In short: as §1

USP15 = target: T6, USP15 (UniProt Q9Y4E8)
T6 sequence (whole entry): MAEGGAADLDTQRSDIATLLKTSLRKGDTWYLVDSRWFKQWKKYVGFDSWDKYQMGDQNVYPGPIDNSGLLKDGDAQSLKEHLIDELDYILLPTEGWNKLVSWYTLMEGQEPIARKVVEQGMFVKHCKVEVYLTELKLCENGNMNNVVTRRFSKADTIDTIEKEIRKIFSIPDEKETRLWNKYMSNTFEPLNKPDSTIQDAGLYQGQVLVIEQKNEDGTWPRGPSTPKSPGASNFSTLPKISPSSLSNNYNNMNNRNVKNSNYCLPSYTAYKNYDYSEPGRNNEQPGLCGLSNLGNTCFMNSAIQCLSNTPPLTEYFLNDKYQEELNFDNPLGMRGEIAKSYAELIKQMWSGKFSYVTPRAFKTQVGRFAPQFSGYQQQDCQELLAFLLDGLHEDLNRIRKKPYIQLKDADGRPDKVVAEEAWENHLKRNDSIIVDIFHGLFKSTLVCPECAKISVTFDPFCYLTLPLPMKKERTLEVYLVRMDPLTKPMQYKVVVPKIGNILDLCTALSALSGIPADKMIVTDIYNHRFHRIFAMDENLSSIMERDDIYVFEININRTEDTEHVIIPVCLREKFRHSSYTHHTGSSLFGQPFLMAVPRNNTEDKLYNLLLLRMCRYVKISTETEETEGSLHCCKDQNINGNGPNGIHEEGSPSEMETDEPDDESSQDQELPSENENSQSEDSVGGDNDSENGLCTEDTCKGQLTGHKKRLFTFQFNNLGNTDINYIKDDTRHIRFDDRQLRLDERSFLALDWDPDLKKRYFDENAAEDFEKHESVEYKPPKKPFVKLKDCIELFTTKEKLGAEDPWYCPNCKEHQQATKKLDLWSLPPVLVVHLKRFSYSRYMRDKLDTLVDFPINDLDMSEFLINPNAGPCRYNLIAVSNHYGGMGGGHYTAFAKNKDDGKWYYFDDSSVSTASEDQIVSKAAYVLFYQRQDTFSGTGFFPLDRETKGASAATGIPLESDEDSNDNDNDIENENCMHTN
In short: as §1

USP16 = USP16 (UniProt Q9Y5T5)
In short: as §1

Measured: log2 ratio of Biotin-Ahx-Ub-VS probe labelling

Chain of UCHL1 (P09936 whole entry, looked up): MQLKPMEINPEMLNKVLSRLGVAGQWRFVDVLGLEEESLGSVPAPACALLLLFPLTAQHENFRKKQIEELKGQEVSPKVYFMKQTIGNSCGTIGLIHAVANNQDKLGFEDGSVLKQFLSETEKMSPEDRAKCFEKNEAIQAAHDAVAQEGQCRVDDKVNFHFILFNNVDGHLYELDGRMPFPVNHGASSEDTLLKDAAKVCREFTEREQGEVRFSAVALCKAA
Chain of USP10 (Q14694 whole entry): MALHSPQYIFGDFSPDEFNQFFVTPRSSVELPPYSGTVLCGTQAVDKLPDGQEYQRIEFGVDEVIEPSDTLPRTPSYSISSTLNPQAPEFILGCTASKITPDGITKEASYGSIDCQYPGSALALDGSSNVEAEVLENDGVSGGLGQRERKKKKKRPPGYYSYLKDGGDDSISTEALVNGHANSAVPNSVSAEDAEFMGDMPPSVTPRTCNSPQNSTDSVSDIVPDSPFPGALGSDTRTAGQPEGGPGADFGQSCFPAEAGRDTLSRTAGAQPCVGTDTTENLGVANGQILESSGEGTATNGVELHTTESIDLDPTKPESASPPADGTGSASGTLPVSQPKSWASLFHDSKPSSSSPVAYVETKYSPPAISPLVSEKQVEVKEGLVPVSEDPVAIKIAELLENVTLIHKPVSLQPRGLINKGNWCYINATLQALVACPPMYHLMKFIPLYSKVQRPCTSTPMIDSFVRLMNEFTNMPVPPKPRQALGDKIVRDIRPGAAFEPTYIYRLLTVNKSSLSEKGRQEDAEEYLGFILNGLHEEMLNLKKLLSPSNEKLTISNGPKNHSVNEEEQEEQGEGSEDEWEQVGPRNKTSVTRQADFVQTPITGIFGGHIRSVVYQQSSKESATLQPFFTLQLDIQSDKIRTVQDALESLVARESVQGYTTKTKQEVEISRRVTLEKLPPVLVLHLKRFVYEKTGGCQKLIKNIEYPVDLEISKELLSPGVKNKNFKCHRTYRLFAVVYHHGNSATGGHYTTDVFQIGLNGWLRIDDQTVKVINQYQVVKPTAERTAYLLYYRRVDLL
Chain of USP16 (Q9Y5T5 whole entry, looked up): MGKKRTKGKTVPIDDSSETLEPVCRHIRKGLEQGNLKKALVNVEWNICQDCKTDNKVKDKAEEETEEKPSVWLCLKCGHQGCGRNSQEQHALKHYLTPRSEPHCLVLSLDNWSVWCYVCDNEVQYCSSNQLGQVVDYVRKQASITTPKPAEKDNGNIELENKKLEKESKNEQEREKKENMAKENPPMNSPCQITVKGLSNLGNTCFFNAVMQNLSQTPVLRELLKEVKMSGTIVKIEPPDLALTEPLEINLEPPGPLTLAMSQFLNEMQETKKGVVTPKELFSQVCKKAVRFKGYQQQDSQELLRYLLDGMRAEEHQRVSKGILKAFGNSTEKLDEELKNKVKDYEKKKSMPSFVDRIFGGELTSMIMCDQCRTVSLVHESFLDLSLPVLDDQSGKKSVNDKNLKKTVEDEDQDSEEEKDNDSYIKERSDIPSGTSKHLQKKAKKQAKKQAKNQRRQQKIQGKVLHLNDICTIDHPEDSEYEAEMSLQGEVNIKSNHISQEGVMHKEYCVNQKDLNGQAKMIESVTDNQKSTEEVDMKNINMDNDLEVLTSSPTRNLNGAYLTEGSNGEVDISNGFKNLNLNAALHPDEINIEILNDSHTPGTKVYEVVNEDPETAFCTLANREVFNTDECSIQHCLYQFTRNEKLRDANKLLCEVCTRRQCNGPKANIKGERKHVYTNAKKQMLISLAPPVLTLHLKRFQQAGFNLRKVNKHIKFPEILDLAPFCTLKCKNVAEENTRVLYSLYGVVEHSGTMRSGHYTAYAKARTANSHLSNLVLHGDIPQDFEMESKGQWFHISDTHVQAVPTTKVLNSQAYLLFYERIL

CCCn1nccc1NC(=O)CCl
active: OTUD7B -1.42
inactive: OTUD6B 0.0729 | PRPF8 0.193 | PSMD7 -0.254 | UCHL1 -0.343 | UCHL3 0.0705 | UCHL5 -0.074 | USP10 -0.0888 | USP15 -0.238 | USP16 -0.307
